In the library only some 9.9% were active in any assay of this set; here they are far more common.
HPGD inh – inhibitors of human 15-hydroxyprostaglandin dehydrogenase (HPGD) | Potency, µM, without a hit: at the highest dose activity change, negative = inhibition, hits mostly inhibitors | 150,000 compounds, 4.3% hits | purified HPGD, NADH fluorescence kinetic, PGE2 substrate | P15428; active means well fitted inhibition curve with a large enough effect, not every such curve was filed as active; inconclusive means small, poorly fitted or top-dose-only effect, or another doubt; inactive means no such curve, though single readings can be large or run the other way
Target sequence (P15428 whole entry, looked up): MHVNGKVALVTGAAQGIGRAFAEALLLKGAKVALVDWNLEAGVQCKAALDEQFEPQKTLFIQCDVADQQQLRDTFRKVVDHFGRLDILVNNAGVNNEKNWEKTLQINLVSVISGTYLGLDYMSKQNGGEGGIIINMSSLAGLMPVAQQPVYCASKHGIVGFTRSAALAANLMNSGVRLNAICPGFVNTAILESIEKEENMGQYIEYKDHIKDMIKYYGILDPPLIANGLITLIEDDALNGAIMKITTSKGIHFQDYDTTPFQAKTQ
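NADH formation kinetics: reaction with 30 uM PGE2 and 1 mM NAD+ (final), 20 nM enzyme, Tris-HCl pH 8 with Tween 20, after 15 min compound preincubation at room temperature. Fluorescence change, last versus first of five reads.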
Tau fluor cs – counter-screen for tau fibril formation inhibitors; tau K18 P301L Alexa594 fluorescence, heparin fibrillization; Potency, µM (doses to about 57.7 µM), for the others: at the highest dose activity change, negative = decrease; 280,000 compounds, 0.93% hits; AID 1463; further: nearly all actives have a fitted effect of over 55% in size
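Human tau K18 P301L (15 uM unlabeled, 0.24 uM Alexa 594-labeled) in 100 mM sodium acetate pH 7 with 20 uM heparin, 6 hr at 37 C. ThT 30 uM added, 1 hr ambient; Alexa 594 FP and total fluorescence read at 555/632 nm.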
Tau fibril ThT – inhibitors of human tau fibril formation, thioflavin T binding; P10636; recombinant tau K18 P301L, heparin-induced fibrillization, ThT fluorescence; Potency, µM (highest dose often 57.4 µM), inactives show at the top dose activity, negative = inhibition, actives largely listed as inhibitors; 270,000 compounds, 2.1% hits; AID 1460; further: nearly all actives have a fitted effect of over 55% in size
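Using a mix of unlabeled (15 uM) and Alexa 594-labeled (0.24 uM) tau K18 P301L, heparin-triggered fibrillization over 6 hr at 37 C was scored by ThT fluorescence.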
Tau fibril FP – tau fibrillization inhibition (FP). Potency, µM (doses to about 57.7 µM), without a hit: top-dose activity, negative = inhibition, actives largely listed as inhibitors. AID 1468. K18 P301L tau heparin fibrillization, Alexa594 FP, 6 h. 280,000 compounds, 0.39% hits; further: nearly all actives have a fitted effect of over 55% in size
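Quantitative HTS format: compounds meet 15 uM recombinant K18 P301L tau and Alexa 594-tau tracer in 100 mM sodium acetate pH 7; 20 uM heparin triggers fibrillization at 37 C over 6 hr; FP gives the signal.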
ALDH1A1 block – blocks purified human ALDH1A1 activity; P00352; Purified ALDH1A1, NADH fluorescence, propionaldehyde substrate; Potency, µM (series often up to 75.3 µM), without a hit: at the highest dose activity, negative = inhibition, hits mostly inhibitors; 220,000 compounds, 7.3% hits; active means well fitted inhibition curve with a large enough effect, not every such curve was filed as active; inconclusive means small, poorly fitted or top-dose-only effect, or another doubt; inactive means no such curve, though single readings can be large or run the other way;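 further: plate controls were no enzyme wells and a reference inhibitor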
KDM4E inh – blocks human JMJD2E demethylase activity. Potency, µM (series often up to 57.1 µM), inactives show at the top dose activity change, negative = inhibition, usual class: inhibitors. 230,000 compounds, 1.6% hits. JMJD2E catalytic domain, FDH-coupled NADH fluorescence (FDH is formaldehyde dehydrogenase);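 further: 0% = wells with enzyme and -100% = buffer wells without enzyme; nearly all actives have a fitted effect of over 50% in size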
Target sequence (B2RXH2 1-337 limits assumed): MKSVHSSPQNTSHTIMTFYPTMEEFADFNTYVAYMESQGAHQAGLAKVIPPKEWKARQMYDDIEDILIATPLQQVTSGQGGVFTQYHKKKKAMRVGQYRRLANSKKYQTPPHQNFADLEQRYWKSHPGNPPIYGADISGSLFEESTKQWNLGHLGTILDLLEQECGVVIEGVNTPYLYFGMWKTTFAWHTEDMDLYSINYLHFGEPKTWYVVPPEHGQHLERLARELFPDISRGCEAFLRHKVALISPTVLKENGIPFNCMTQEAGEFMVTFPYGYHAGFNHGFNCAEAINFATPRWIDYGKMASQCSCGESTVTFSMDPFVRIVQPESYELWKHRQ
An asterisk follows results filed as active; ? = inconclusive; nt = no result given; [ ] = dose if it differs, or a comment. Unless noted, the call rests on the fitted dose curve; in most records, active means well fitted curve in the direction sought with a large enough effect; inconclusive means small, poorly fitted or top-dose-only effect, or another doubt; inactive means no such curve, though single readings can be large; an effect the other way counts as inactive or inconclusive. Unless noted, on the % scale 0 is the no-effect control and ±100 the full control effect; potency means the concentration at half of the fitted maximal effect.

SMILES	HPGD inh	Tau fluor cs	Tau fibril ThT	Tau fibril FP	ALDH1A1 block	KDM4E inh
FC(F)C(F)(F)C(F)(F)C(F)(F)c1cc(-c2ccccc2)n[nH]1	16µM*	-28%	-14%	?	4%	-3%
COc1ccc(NS(=O)(=O)c2ccc(C(=O)N3CCN(Cc4ccccc4)CC3)cc2)cc1	nt	-2%	0%	3%	3.2µM*	-13%
O=C(CSc1nc(-c2ccco2)cc(C(F)(F)F)n1)Nc1ccc(C(=O)N2CCCCC2)cc1	0.56µM*	?	-1%	-11%	14µM*	?
O=C(CCCn1c(=O)c2cccn2c2ccccc21)Nc1cccc(Cl)c1	nt	-17%	?	0%	nt	nt
Nc1cc(=O)[nH]c(SCC(=O)Nc2ccc(S(=O)(=O)N3CCOCC3)cc2)n1	-21%	-8%	-8%	2%	?	2%
Nc1ccc(Br)c2c1C(=O)c1ccccc1C2=O	-12%	?	5µM*	3%	?	6%
CC1CCN(C(=O)CSc2nnc(-c3cccnc3)n2C2CCCCC2)CC1	22µM*	6%	0%	-6%	?	2%
O=C(Nc1ccc(N=Nc2ccccc2)cc1)c1cccc(Cl)c1	2%	-9%	3.2µM*	1%	12%	10%
CC(C)Cc1nc2ccc(N)cc2[nH]1	nt	-7%	?	2%	5%	35µM*
Cn1nc(Oc2ncc(C(F)(F)F)cc2Cl)cc1C(F)(F)F	nt	5%	-3%	-9%	3%	7%
COc1ccc(CCNC(=O)c2ccc(CSc3ccccc3)o2)cc1	nt	-19%	?	5%	3.5µM*	-16%
CCOC(=O)N1CC=C2C(C#N)=C(N)C(C#N)(C#N)[C@H](c3ccccc3OCC)[C@H]2C1	-6%	1%	-10%	0%	7%	3%
C(#CC12CC3CC(CC(C3)C1)C2)CN1CCOCC1	nt	4%	3%	1%	-10%	11%
COc1ccc2c(c1OC)C(=O)OC2CC(=O)c1ccc(N(C)C)cc1 (centres undefined)	-11%	0%	-14%	3%	-10%	-1%
O=C(NNc1nc2cc3c(cc2s1)OCO3)c1ccc(F)cc1	25µM*	-14%	-3%	-3%	?	-7%
Cc1nc(SCC(=O)Nc2nc3ccccc3s2)c(C#N)c(C)c1C	28µM*	-13%	1%	-18%	?	?
COCCCN1C(=O)c2ccc(C(=O)Nc3cccc(OC)c3)cc2C1=O	-13%	-15%	-4%	-6%	1.6µM*	7%
O=C(NNC(=S)NCc1ccco1)c1cccs1	nt	2%	-2%	7%	?	-8%
COc1cc2ccc(=O)oc2cc1O	?	-5%	-2%	1%	?	?
Cn1nc(C(=O)N2CCN(c3ccc(F)cc3)CC2)c2c1-c1ccccc1SC2	nt	7.1µM*[quencher]	-11%	-6%	nt	nt
C=CCc1cc(/C=C2/NC(=S)NC2=O)cc(OC)c1O	25µM*	-29%	?	5%	11%	-8%
C=CCn1c(CCCOc2ccc(Cl)cc2Cl)n[nH]c1=S	?	-8%	-18%	-5%	-12%	-10%
C(=N\N(Cc1ccccc1)c1ccccc1)/c1cccnc1	nt	-26%	?	2%	-15%	-1%
COc1ccc(N2C3=C(CC4=C2CC(C)(C)CC4=O)C(=O)CC(C)(C)C3)cc1	?	-22%	20µM*	?	?	?
CCOC(=O)c1nn(-c2ccc(OCC)cc2)c2nc(-c3ccco3)c(C#N)c(=O)n12	?	-24%	-2%	-6%	?	?
SMILES	HPGD inh	Tau fluor cs	Tau fibril ThT	Tau fibril FP	ALDH1A1 block	KDM4E inh
Cc1oc(-c2cccs2)nc1CN1CCC(CO)(CCOc2ccccc2)CC1	nt	-1%	2%	2%	-11%	?
CCN(CC)C(=O)C1CCCN(C(=O)Nc2ccc3nsnc3c2)C1 (centres undefined)	?	-20%	14µM*	?	?	-1%
CC(=O)Oc1ccc(-c2cccc(C(=O)N(C)c3ccc(O)cc3)c2)cc1	nt	-4%	-3%	1%	-1%	4%
N#C/C(=C/c1ccc(O)c(O)c1)C(=O)OC/C=C/c1ccccc1	nt	11µM*[quencher]	11µM*	?	4.5µM*	nt
COc1ccccc1CNC(=O)c1c(N)n(CCCN2CCOCC2)c2nc3ccccc3nc12	?	?	25µM*	-8%	?	?
CC(=O)N1CCc2cc(S(=O)(=O)CCC(=O)N3CCN(c4cccc(C)c4C)CC3)ccc21	nt	-18%	?	-5%	nt	nt
CC/C(=N/Nc1cccc(C)c1)c1cnnc(SC)n1	-6%	-13%	?	-11%	9.5µM*	-28%
O=C(CCCCCCN1C(=O)c2ccccc2C1=O)Nc1nccs1	7.9µM*	-4%	0%	-8%	-8%	8%
CCOc1ccc(-c2nc(Cn3c(=O)cc(-c4ccccc4)c4c(C)nn(C)c43)c(C)o2)cc1	nt	-4%	-8%	0%	nt	nt
COC(=O)c1ccc(CC(=O)c2c(C)cc(O)cc2O)o1	nt	?	28µM*	?	28µM*	18µM*
CC1=C(CC/C(C)=N/NC(N)=S)C(C)(C)CCC1	-19%	-11%	?	9%	28µM*	-6%
CC(C)Oc1cc(N)c(Cl)cc1Cl	nt	-10%	-1%	-3%	12%	9%
N#Cc1cccc(CS(=O)(=O)c2nnnn2C2CCCCC2)c1	-10%	-1%	-7%	-5%	25µM*	-6%
CCOC(=O)c1ccc(-n2c(N)c(C(=O)NCc3ccco3)sc2=S)cc1	28µM*	-22%	?	0%	18µM*	?
CC(Sc1nc(-c2ccccc2)cc(C(F)(F)F)n1)C(=O)Nc1sc2c(c1C(N)=O)CCC2 (centres undefined)	32µM*	2%	5%	-12%	?	2%
C[C@H](NC(=O)Nc1cccc(Br)c1)C(=O)O	nt	0%	1%	-2%	nt	2%
